Measured values as given in PubChem BioAssay (NCI).
Values joined by “and” are separate entries in the source; they are usually repeats but may differ in a detail not shown here. Identical values can stand only once. Compounds without any hit were thinned out: in the full panel of roughly 83,000, 20% have a hit.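 The test compound was applied at a single concentration to cells in 96-well plates for 48 hours, and percent growth was recorded.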 Active and inactive are the calls of the source. How the source made its calls: active means growth percent below 10; inactive means the rest.

Tests used:
Assay in all cases: NCI-60 one-dose screen, 48 h (100 = growth as untreated, 0 = no growth, -100 = all killed)
NCI-H23 lung = test system: NCI-H23 lung
NCI-H226 lung = test system: NCI-H226 lung
NCI-H322M lung = details: 10 µM unless noted
HOP-62 NSCLC = test system: HOP-62 NSCLC
NCI-H460 lung = test system: NCI-H460 lung
HOP-92 NSCLC = details: 10 µM unless noted
NCI-H522 lung = details: 10 µM unless noted
A549/ATCC NSCLC = test system: A549/ATCC NSCLC
786-0 renal = test system: 786-0 renal
COLO 205 colon = test system: COLO 205 colon
DU-145 prostate = test system: DU-145 prostate
K-562 leukemia = test system: K-562 leukemia
MALME-3M melanoma = test system: MALME-3M melanoma
MDA-MB-231 breast = test system: MDA-MB-231 breast
RXF 393 renal = test system: RXF 393 renal
SF-268 CNS = test system: SF-268 CNS
SF-295 CNS = test system: SF-295 CNS
SF-539 CNS = test system: SF-539 CNS
UACC-257 melanoma = details: 10 µM unless noted
M14 melanoma = details: 10 µM unless noted

Measured: growth

O=C(NC(=O)c1ccc(F)c(Cl)c1)NC1CC1
inactive: NCI-H23 lung; 10 µM unless noted 104% and 98.8% | NCI-H226 lung; 10 µM unless noted 99.6% and 90.7% | NCI-H322M lung 113% and 110% | HOP-62 NSCLC; 10 µM unless noted 107% and 101% | NCI-H460 lung; 10 µM unless noted 100% and 102% | HOP-92 NSCLC 99.8% | NCI-H522 lung 75.7% and 85.1% | A549/ATCC NSCLC; 10 µM unless noted 81.8% and 99.2% | 786-0 renal; 10 µM unless noted 98.7% and 94.1% | COLO 205 colon; 10 µM unless noted 113% and 108% | DU-145 prostate; 10 µM unless noted 106% and 98.7% | K-562 leukemia; 10 µM unless noted 78.4% and 95.9% | MALME-3M melanoma; 10 µM unless noted 107% and 98.9% | MDA-MB-231 breast; 10 µM unless noted 117% | RXF 393 renal; 10 µM unless noted 113% | SF-268 CNS; 10 µM unless noted 103% | SF-295 CNS; 10 µM unless noted 104% and 99.5% | SF-539 CNS; 10 µM unless noted 110% and 98.4% | UACC-257 melanoma 97.3% and 103%

NNc1ncnc2cccc(Cl)c12
inactive: NCI-H23 lung; 10 µM unless noted 99.9% | NCI-H226 lung; 10 µM unless noted 93.1% | NCI-H322M lung 101% | HOP-62 NSCLC; 10 µM unless noted 95.3% | NCI-H460 lung; 10 µM unless noted 113% | HOP-92 NSCLC 79.7% | NCI-H522 lung 84.8% | A549/ATCC NSCLC; 10 µM unless noted 81.1% | 786-0 renal; 10 µM unless noted 105% | COLO 205 colon; 10 µM unless noted 104% | DU-145 prostate; 10 µM unless noted 112% | K-562 leukemia; 10 µM unless noted 99.4% | MALME-3M melanoma; 10 µM unless noted 99% | MDA-MB-231 breast; 10 µM unless noted 105% | RXF 393 renal; 10 µM unless noted 103% | SF-268 CNS; 10 µM unless noted 107% | SF-295 CNS; 10 µM unless noted 98.7% | SF-539 CNS; 10 µM unless noted 97.2% | UACC-257 melanoma 88.2% | M14 melanoma 104%

NC1=NC(c2ccccc2)N=C(Nc2ccccc2)N1 (stereo unspecified)
inactive: NCI-H23 lung; 10 µM unless noted 79.5% and 66.5% | NCI-H226 lung; 10 µM unless noted 81.7% and 52.5% | NCI-H322M lung 91.5% and 84.7% | HOP-62 NSCLC; 10 µM unless noted 78.1% and 74.8% | NCI-H460 lung; 10 µM unless noted 103% and 95% | HOP-92 NSCLC 81% and 89.1% | NCI-H522 lung 83.8% and 110% | A549/ATCC NSCLC; 10 µM unless noted 94.1% and 106% | 786-0 renal; 10 µM unless noted 93.3% and 101% | COLO 205 colon; 10 µM unless noted 91.7% and 63.4% | DU-145 prostate; 10 µM unless noted 105% and 100% | K-562 leukemia; 10 µM unless noted 53.4% and 65.1% | MALME-3M melanoma; 10 µM unless noted 84.9% and 53.8% | MDA-MB-231 breast; 10 µM unless noted 101% and 74.6% | RXF 393 renal; 10 µM unless noted 91.5% | SF-268 CNS; 10 µM unless noted 49.2% and 54% | SF-295 CNS; 10 µM unless noted 87.5% and 83.6% | SF-539 CNS; 10 µM unless noted 84.8% and 55.2% | UACC-257 melanoma 91.9% and 108% | M14 melanoma 81.9% and 75.9%

O=C(NC(CSSCC(NC(=O)OCc1ccccc1)C(=O)O)C(=O)O)OCc1ccccc1 (stereo unspecified)
inactive: NCI-H23 lung; 10 µM unless noted 93.2% and 97.3% | NCI-H226 lung; 10 µM unless noted 86.1% | NCI-H322M lung 92.9% and 102% | HOP-62 NSCLC; 10 µM unless noted 95% and 81.8% | NCI-H460 lung; 10 µM unless noted 95% and 107% | HOP-92 NSCLC 63.8% and 78.5% | NCI-H522 lung 70.3% | A549/ATCC NSCLC; 10 µM unless noted 80.5% | 786-0 renal; 10 µM unless noted 91.2% and 91.1% | COLO 205 colon; 10 µM unless noted 96.4% and 91.5% | DU-145 prostate; 10 µM unless noted 101% and 118% | K-562 leukemia; 10 µM unless noted 84.7% and 78.1% | MALME-3M melanoma; 10 µM unless noted 86.6% and 104% | MDA-MB-231 breast; 10 µM unless noted 90.5% and 108% | RXF 393 renal; 10 µM unless noted 81% and 113% | SF-268 CNS; 10 µM unless noted 92.4% and 107% | SF-295 CNS; 10 µM unless noted 89.6% and 103% | SF-539 CNS; 10 µM unless noted 93.7% and 91.8% | UACC-257 melanoma 91.9% | M14 melanoma 93.5% and 88.9%

CS/C(=C\c1ccc(C(=O)c2ccc(C)cc2)n1C)S(C)=O (stereo unspecified)
inactive: NCI-H23 lung; 10 µM 109% | NCI-H23 lung; 100 µM 66.2% | NCI-H226 lung; 10 µM 81.3% | NCI-H226 lung; 100 µM 72.3% | HOP-62 NSCLC; 10 µM 96.8% | HOP-62 NSCLC; 100 µM 76.9% | NCI-H460 lung; 10 µM 96.8% | NCI-H460 lung; 100 µM 91.4% | A549/ATCC NSCLC; 10 µM 85.1% | A549/ATCC NSCLC; 100 µM 65.7% | 786-0 renal; 10 µM 99.4% | 786-0 renal; 100 µM 74.1% | COLO 205 colon; 10 µM 126% | COLO 205 colon; 100 µM 93.5% | DU-145 prostate; 10 µM 110% | DU-145 prostate; 100 µM 88.1% | K-562 leukemia; 10 µM 44.4% | K-562 leukemia; 100 µM 26.3% | MALME-3M melanoma; 10 µM 95% | MALME-3M melanoma; 100 µM 69.3% | MDA-MB-231 breast; 10 µM 89.6% | MDA-MB-231 breast; 100 µM 85.6% | RXF 393 renal; 10 µM 101% | RXF 393 renal; 100 µM 73.2% | SF-268 CNS; 10 µM 112% | SF-268 CNS; 100 µM 93.2% | SF-295 CNS; 10 µM 60.7% | SF-295 CNS; 100 µM 62.2% | SF-539 CNS; 10 µM 91.3% | SF-539 CNS; 100 µM 80.4% | UACC-257 melanoma 64.6% [100 µM]
active: NCI-H522 lung 6.15% [100 µM]
